An excerpt weighted towards active compounds, which were near 3.7% of everything screened.
S2 tox: viability counter-screen for ATXN expression inhibitors. S2 cells (HEK-293 line with an ATXN2-luciferase reporter) viability, CellTiter-Fluor protease fluorescence, 24 h. Potency, µM (series often up to 56.7 µM), hits mostly cytotoxic. hit rate 0.49% among 400,000. AID 651635; further: nearly all actives have a fitted effect of over 40% in size
TGFb inhibitor: inhibitors of TGF-b signaling | hit rate 1.2% among 410,000 | AID 588855 | Potency, µM (doses to about 46.1 µM), inactives show at the top dose activity, negative = inhibition, hits mostly inhibitors | HepG2 CAGA-GFP TGF-b/SMAD3 reporter, GFP fluorescence, 18 h; TGF-beta stimulated, 500 pg/mL final; further: on the % scale 0 is the no-effect control and ±100 the full control effect; nearly all actives have a fitted effect of over 65% in size
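Per well, imaged GFP fluorescence of HEPG2 CAGA-GFP cells gives the signal; cells get compound, then TGF-beta (500 pg/mL final), 18 h at 37 degrees C; %Activity versus -TGF-beta and +DMSO controls.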
GLP-1R agonist: agonists of human GLP-1 receptor | hit rate 0.007% among 380,000 | Potency, µM (series often up to 45.6 µM), inactives show top-dose activation, most hits filed as activators | HEK293 GLP-1R CRE-luciferase, luminescence, 4-6 h; cells express a hypersensitive GLP-1R form; further: % of control where 0% means no effect
Target sequence (P43220 whole entry, looked up): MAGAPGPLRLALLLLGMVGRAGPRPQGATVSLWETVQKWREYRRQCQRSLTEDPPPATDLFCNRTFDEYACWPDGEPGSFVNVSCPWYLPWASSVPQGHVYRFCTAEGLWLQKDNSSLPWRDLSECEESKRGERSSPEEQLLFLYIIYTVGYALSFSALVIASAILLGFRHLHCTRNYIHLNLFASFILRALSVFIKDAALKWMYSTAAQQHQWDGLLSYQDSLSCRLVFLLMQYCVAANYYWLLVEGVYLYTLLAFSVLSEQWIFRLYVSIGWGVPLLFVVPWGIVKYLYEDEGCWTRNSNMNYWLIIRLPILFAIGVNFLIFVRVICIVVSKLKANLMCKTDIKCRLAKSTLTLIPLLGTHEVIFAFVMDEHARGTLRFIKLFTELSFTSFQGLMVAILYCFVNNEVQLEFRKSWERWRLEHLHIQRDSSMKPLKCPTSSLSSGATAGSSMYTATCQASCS
HepG2 viability: counter-screen for TGF-b inhibitors: cytotoxicity in HepG2 cells; HepG2 CAGA-GFP viability, ATP luminescence, 18 h; Potency, µM (titrated, usually from 46.1 µM), without a hit: at the highest dose activity change, negative = cytotoxicity, usual class: cytotoxic; hit rate 0.76% among 410,000; AID 588856
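CellTiter-Glo luminescence gave cytotoxicity after 18 hours at 37 degrees C. The cells were HepG2 CAGA-GFP in 1% FBS DMEM, stimulated with 500 pg/mL TGF-beta after compound addition. %Activity was normalised to no-cell wells (complete cell-killing) and DMSO (no toxicity), and curves were fitted and classified.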
ATXN2 expr inh: inhibitors of ATXN2 expression; HEK-293 ATXN2-luciferase reporter, luminescence, 24 h; Potency, µM (titrated, usually from 57 µM), without a hit: at the top dose activity change, negative = inhibition, most hits filed as inhibitors; hit rate 0.72% among 360,000; AID 1745845; further: on the % scale 0 is the no-effect control and ±100 the full control effect; nearly all actives have a fitted effect of over 55% in size
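qHTS (up to 57 uM final) was run with 24 h compound exposure of reporter cells at 37 °C. Each well was multiplexed: SteadyGlo luminescence measured ATXN2-luciferase expression after a fluorogenic Gly-Phe-AFC viability readout (25 uM final).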
GLP-1R inv ag: inverse agonists of human GLP-1 receptor. P43220. HEK293 GLP-1R CRE-luciferase, luminescence, 24 h; GLP-1R form is constitutively active. Potency, µM (doses to about 38.3 µM), without a hit: at the highest dose activity change, negative = inhibition, actives largely listed as inhibitors. hit rate 1.6% among 410,000; further: on the % scale 0 is the no-effect control and ±100 the full control effect; nearly all actives have a fitted effect of over 55% in size
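Using stably transfected HEK293 (constitutively active GLP-1R, cAMP-luciferase reporter), compounds were incubated 24 hr and luciferase measured by luminescence.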
An asterisk follows results filed as active; i = inactive; ? = inconclusive; · = not tested or not shown. The call rests on the fitted dose curve; in most records, active means well fitted curve in the direction sought with a large enough effect; inconclusive means small, poorly fitted or top-dose-only effect, or another doubt; inactive means no such curve, though single readings can be large; an effect the other way counts as inactive or inconclusive. Potency means the concentration at half of the fitted maximal effect.

SMILES	S2 tox	TGFb inhibitor	GLP-1R agonist	HepG2 viability	ATXN2 expr inh	GLP-1R inv ag
COc1cccc2c(NCc3ccccc3)nc(-n3c(N)nc4ccccc43)nc12	·	·	·	·	27µM*	·
Cc1ccc(N=C2SC(C(=O)Nc3ccc(OC(F)(F)F)cc3)C(N)=C2C(=O)Nc2c(C)cc(C)cc2C)cc1 (stereo not drawn)	·	7.1µM*	-4%	11µM*	?	2.8µM*
Cc1ccc(C)c(Cn2c(=O)n(CCCCC(=O)NCc3ccc4c(c3)OCO4)c(=O)c3ccccc32)c1	i	-8%	-1%	-8%	5%	5%
OC(CNC1CCCCCC1)COc1cccc2ccccc12 (stereo not drawn)	?	?	5%	-97%	?	11µM*
Nc1c(Cl)ncnc1N/N=C/c1cccnc1	i	?	4%	42%	-3%	39%
CCNC(=S)N1CCN(c2ccccn2)CC1	i	-2%	3%	3%	5%	9%
CC(NC(=O)NC12CC3CC(CC(C3)C1)C2)c1ccc2c(c1)OCO2 (stereo not drawn)	i	-10%	0%	-11%	-10%	11µM*
CCOc1ccc(/C=C/c2ccc3ccccc3[n+]2C)cc1OCC	·	0%	·	-4%	·	·
CCc1cc(C(=O)NCC2Cc3cc(-c4ccccc4C(C)=O)ccc3O2)no1 (stereo not drawn)	i	·	·	·	·	·
CCc1nc2ccc(C(=O)NCCOc3ccc(OC)cc3)cn2c1N(C)CCCc1ccccc1	?	14µM*	-3%	-46%	?	?
Clc1ccc(-c2nc(CSc3ccccn3)cs2)cc1	i	3%	-2%	-23%	·	?
CCCCCCCCNS(=O)(=O)CCNCc1ccccc1OC	?	?	0%	13µM*	-36%	?
COc1ccc(C=Cc2cc(OC)c(OC)c(OC)c2)cc1NC(=O)[C@H](N)CO	·	·	·	·	-11%	·
Cc1ccccc1N1CCN(Cc2c[nH]c3ccccc23)CC1	?	?	-2%	10µM*	?	?
COc1ccc2nc(C)cc(N/N=C/c3ccc(F)cc3)c2c1	?	4µM*	-4%	5µM*	?	?
CCOC(=O)Cc1ccc(NC(=O)Nc2nnc(N3CCCCC3C)s2)cc1 (stereo not drawn)	·	11µM*	·	-39%	·	?
CCOc1ccc(NC(=O)CSc2oc(-c3ccc(F)cc3)nc2S(=O)(=O)c2ccc(C)cc2)cc1	·	-12%	·	-3%	·	7%
O=S(=O)(Oc1ccccc1)c1ccc(Cl)c(Cl)c1	i	-1%	23%	-8%	-3%	?
O=C(COC(=O)c1ccc(O)cc1O)NC12CC3CC(CC(C3)C1)C2	i	?	0%	-19%	5%	?
COc1cccc(/C=C2\Sc3ccc(C(=O)NCc4cccnc4)cc3N(C)C2=O)c1	i	?	15%	-19%	0%	-19%
CCCC/C=C/[C@H](c1ccccc1)[C@H](CO)Cc1cnc2ccccc2c1	·	?	·	-69%	·	·
COCCN=C1NN=C(c2cc(C)n(CC3CCCO3)c2C)CS1 (stereo not drawn)	i	16%	2%	2%	16%	11%
CCC1CN(CCNC(=O)C2CCCCN2C)Cc2cc(OC)ccc2O1 (stereo not drawn)	i	·	·	·	·	·
CCNC(=S)NNC(=O)c1cc(-c2ccc(OC)cc2)nc2ccccc12	i	-3%	-17%	7.9µM*	-28%	-19%
COc1cc2c3nnc(-c4ccc(F)cc4)c-3cn(Cc3ccc(C)cc3)c2cc1OC	i	51%	3%	11µM*	18µM*	-6%
SMILES	S2 tox	TGFb inhibitor	GLP-1R agonist	HepG2 viability	ATXN2 expr inh	GLP-1R inv ag
Cc1ccc(C(OCC(O)CNC(C)c2ccccc2)c2ccccc2)cc1 (stereo not drawn)	?	?	3%	-108%	?	?
Cc1cc(C)cc(C(O)c2ncc(-c3ccc(Cl)cc3)[nH]2)c1 (stereo not drawn)	?	-23%	6%	-22%	-15%	13µM*
Nn1cnc2c(c1=O)C1(CCCCC1)Cc1ccccc1-2	i	8.9µM*	-2%	11µM*	-13%	3%
COc1ccccc1C(C[N+](=O)[O-])c1c(N)n(C)c(=O)n(C)c1=O (stereo not drawn)	·	7.1µM*	-11%	10µM*	·	2.8µM*
CCOc1ccccc1-n1c(SCC(=O)Nc2ccc(CC)cc2)nc2n[nH]c(C)c2c1=N	20µM*	?	2%	10%	?	0%
COc1ccc(/C=N/Nc2cc(C)nc3c(C)cccc23)cc1	?	?	8%	13µM*	?	?
Cc1cc(=O)oc2c(N)nccc12	35µM*	?	-2%	-112%	?	28%
N#CC1=C(SCC(=O)NC2CC2)NC(=O)C(C#N)C12CCCCC2 (stereo not drawn)	i	0%	-1%	0%	2%	2%
Cc1cccc(Cn2cc(C(=O)Nc3ccc(F)c(C(F)(F)F)c3)ccc2=O)c1	·	?	·	-60%	·	10µM*
CC1(C)N=C(N)N=C(N)N1c1ccc(OCC(=O)N2CCOCC2)cc1	i	0%	13%	-55%	·	6%
CC(C)N1CCc2c(sc(NC(=O)c3cc(-c4cccs4)nc4ccccc34)c2C(N)=O)C1	·	-23%	-5%	18µM*	?	?
CCOC(=O)C1=C(C)NC(C)=C(C(=O)OCC)C1c1cccs1	i	?	-1%	-23%	-3%	-26%
O=C(c1ccccc1-n1cccn1)N1CCOc2ccc(CN3CCOCC3)cc2C1	i	·	·	·	·	·
CCN1CCCC(Sc2nc3c([nH]2)c(=S)n(C)c(=O)n3C)C1 (stereo not drawn)	?	?	0%	-23%	·	4.5µM*
CN(C)S(=O)(=O)c1cccc(N=C2NN=C(c3ccccc3)CS2)c1	?	0%	-10%	-22%	0%	11µM*
CNc1nc(NCCOc2ccccc2)c2sccc2n1	?	?	0%	-11%	-22%	-26%
